Assay results: PubChem BioAssay (NCATS)
Inconclusive results are not listed. A call without a number means that no potency is given here. Values without a mark were called inactive. The source made the active and inactive calls. Calls come from the whole dose curve; as a rule, active = well fitted curve in the direction sought with a large enough effect; inconclusive = small, poorly fitted or top-dose-only effect, or another doubt; inactive = no such curve, though single readings can be large; an effect the other way counts as inactive or inconclusive.

Legend:
[1] = OV-KATE Cancer Cell Toxicity qHTS against the NCATS CANVASS Library (AID 1347345); note: potency is the fitted concentration of half-maximal effect
How it was run: (§1)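 1000 cells/well; 4 h settle; 11-pnt titration; 72 h, 37 degrees C, 5% CO2; CellTiter-Glo, 15min RT; luminescence read.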

[2] = UWB1.289 Cancer Cell Toxicity qHTS against the NCATS CANVASS Library (AID 1347347); note: nearly all actives have a fitted effect of over 60% in size; note: potency is the fitted concentration of half-maximal effect
How it was run: as §1

[3] = SW1088 Cancer Cell Toxicity qHTS against the NCATS CANVASS Library (AID 1347350); note: nearly all actives have a fitted effect of over 75% in size; note: potency is the fitted concentration of half-maximal effect
How it was run: as §1

[4] = A2780 Cisplatin Sensitive Ovarian Cancer Cell Toxicity qHTS against the NCATS CANVASS Library (AID 1347353); note: nearly all actives have a fitted effect of over 60% in size; note: potency is the fitted concentration of half-maximal effect
How it was run: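 Seventy-two-hour exposure of cisplatin-sensitive A2780 ovarian cells to an 11-concentration qHTS series; cytotoxicity is inferred from loss of ATPLite luminescence. Bortezomib titration served as positive control.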

[5] = UWB1.289-WTBRCA1 Cancer Cell Toxicity qHTS against the NCATS CANVASS Library (AID 1347354); note: potency is the fitted concentration of half-maximal effect
How it was run: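 qHTS cytotoxicity: compounds tested in 11 concentrations on 1000 seeded cells per well over 72 h; bortezomib served as control; signal from CellTiter-Glo luminescence.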

[6] = HPAF-II 12hr Apoptosis Induction qHTS against the NCATS CANVASS Library (AID 1347358)
How it was run: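 Apoptosis in HPAF-II pancreatic cancer cells is scored as caspase 3/7 luminescence following a 12-hour exposure to an 11-point compound series.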

[7] = HPAF-II 18hr Apoptosis Induction qHTS against the NCATS CANVASS Library (AID 1347360)
How it was run: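 HPAF-II cells at 500/well were exposed for 18 h at 37 C to an 11-point compound series. Caspase-3/7 activity was read by Caspase-Glo luminescence after 15 min at RT.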

[8] = G06 Cancer Cell Toxicity qHTS against the NCATS CANVASS Library (AID 1347368); note: nearly all actives have a fitted effect of over 60% in size; note: potency is the fitted concentration of half-maximal effect
How it was run: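 Cytotoxicity toward canine glioma G06 cells is scored from cellular ATP via luminescence after 72 hr compound exposure at 500 cells/well.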

[9] = qHTS for Hypoxia signaling pathway (HIF-1) antagonists against the NCATS CANVASS Library (AID 1347374); note: nearly all actives have a fitted effect of over 60% in size; note: potency is the fitted concentration of half-maximal effect
How it was run: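 HRE-bla ME-180 cells (2,000/well, 0.5% dialyzed FBS) were pre-incubated 5 h, then given an 11-point compound series plus CoCl2 (60 uM solution as added) for 17 h at 37C. CCF4 β-lactamase read (ex 405, em 460/530 nm) after 2 h at RT.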

[10] = qHTS for Hypoxia signaling pathway (HIF-1) agonists against the NCATS CANVASS Library (AID 1347375)
How it was run: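 Inducers of HIF-1 signaling were detected in ME-180 cells bearing an HRE-driven beta-lactamase reporter after 17 h compound exposure. Activity came from CCF4-AM FRET emission ratio (460/530 nm) in qHTS format.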

[11] = DH5-alpha competent E. coli microbial cell viability qHTS against the NCATS CANVASS Library (AID 1347377); conditions: outcome: dose series up to 46.1 µM unless noted
How it was run: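 Cell viability of competent DH5-alpha E. coli is scored from ATP content by luminescence. Cells sit overnight at 37C with compound across an 11-point concentration series.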

[12] = qHTS for Activators of p53 Stress Response Pathway screened against the NCATS CANVASS Library (AID 1347388)
How it was run: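 Beta-lactamase reporter driven by p53 response elements in HCT-116 cells, read as the 460 nm/530 nm emission ratio after CCF4 loading, following 16 h of exposure to an 11-point series. Cell viability was measured in the same wells by CellTiter-Glo luminescence.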

[13] = qHTS assay for small molecule disruptors of mitochondrial membrane potential screened against the NCATS CANVASS Library (AID 1347389)
How it was run: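 Compounds tested in 11-point qHTS series on HepG2 cells for 1 hr; membrane-potential dye added for 30 min at 37C. Lower red-to-green ratio indicates loss of potential.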

[14] = Secretion counterscreen for inhibitors of the SERCaMP assay screened against the NCATS CANVASS Library (AID 1347390);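 note: light from luciferase secreted into medium read as a measure of general secretion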; note: potency is the fitted concentration of half-maximal effect
How it was run: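 SH-SY5Y cells with constitutively secreted GLuc reporter, 1000 cells/well, treated 20 h at 37C with compounds at 0.001 - 77 uM final; secreted luciferase read as luminescence after coelenterazine; Brefeldin A as positive control.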

[15] = qHTS for activators of Nrf2/ARE signaling pathway screened against the NCATS CANVASS Library (AID 1347391); note: nearly all actives have a fitted effect of over 60% in size; note: potency is the fitted concentration of half-maximal effect
How it was run: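 Cells carrying an ARE-driven beta-lactamase reporter (HepG2 background) are dosed for 16 h, then stained with CCF4. Cell viability in the same wells is measured by CellTiter-Glo luminescence.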

[16] = qHTS for inhibitors of ER calcium dysfunction: SERCaMP assay screened against the NCATS CANVASS Library (AID 1347393); note: nearly all actives have a fitted effect of over 40% in size; note: potency is the fitted concentration of half-maximal effect
How it was run: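 Thapsigargin-induced ER calcium depletion drives GLuc-SERCaMP secretion from SH-SY5Y cells; compounds given 16 h beforehand were scored by lowered coelenterazine luminescence after 4 h challenge.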

[17] = qHTS for inhibitors of Wild type Zika virus screened against the NCATS CANVASS Library (AID 1347396);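 note: ATP luminescence of surviving cells so rescue from viral cell killing; series mostly up to about 46 µM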
How it was run: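 Using ATP-based luminescence (CellTiter Glo), this screen scores rescue of Vero 766 cells from wild-type Zika killing at 72 h post-infection. Compounds are tested in a concentration series.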

[18] = OV-SAHO Cancer Cell Toxicity qHTS against the NCATS CANVASS Library (AID 1347348); note: series mostly up to about 38 µM; nearly all actives have a fitted effect of over 55% in size
How it was run: as §1

[19] = qHTS for H2AX Agonists against the NCATS CANVASS Library (AID 1347378); note: potency is the fitted concentration of half-maximal effect
How it was run: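 CHO-K1 cells (1000/well, overnight at 37C) exposed to compounds at several concentrations for 3 hr at 37C, 0.76% DMSO final. Lysates read by TR-FRET (phospho-H2AX S139 Eu-cryptate antibody / H2AX-d2 antibody) after 24 hr at room temperature; 665/615 nm ratio.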

[20] = Redox Reaction Profiling qHTS: Assay Interference Panel against the NCATS CANVASS Library (AID 1347401); note: potency is the fitted concentration of half-maximal effect
How it was run: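 Cell-free redox surrogate: 5 uM resazurin + 200 uM DTT, 50 mM HEPES pH 7.3/50 mM NaCl; cpds pinned, 11-pt qHTS; Ex525/Em598 read t0 and t=15 min, dark.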

| Compound | Potency [1] | Potency [2] | Potency [3] | Potency [4] | Potency [5] | Potency [6] | Potency [7] | Potency [8] | Potency [9] | Potency [10] | outcome [11] | Potency [12] | Potency [13] | Potency [14] | Potency [15] | Potency [16] | Potency [17] | Potency [18] | Potency [19] | Potency [20] |
| --- | --- | --- | --- | --- | --- | --- | --- | --- | --- | --- | --- | --- | --- | --- | --- | --- | --- | --- | --- | --- |
| C/C=C/C=C/C1(O)C2C=C3C(=O)CC45C(=O)C(O)=C(C)C(=O)C4C1C1(C(=O)C(O)=C(C)C(=O)C351)C2C (stereo not given) | inactive | inactive | inactive | inactive | inactive | inactive | inactive | inactive | inactive | inactive | inactive | inactive | inactive | inactive | inactive | inactive | inactive |  |  |  |
| O=C(O)CC1OC(=O)c2c(O)cccc21 (stereo not given) |  | inactive | inactive | inactive | inactive | inactive |  |  | inactive | inactive | inactive | inactive | inactive | inactive | inactive | inactive | inactive | inactive | inactive | inactive |
| O=c1cc(-c2ccc(O)c(O[C@@H]3O[C@H](CO)[C@@H](O)[C@H](O)[C@H]3O)c2)oc2cc(O[C@@H]3O[C@H](CO)[C@@H](O)[C@H](O)[C@H]3O)cc(O)c12 | inactive |  | inactive |  | inactive |  |  |  | inactive | inactive | inactive | inactive | inactive | inactive | inactive | inactive | inactive |  |  | inactive |
| C/C=C/c1cc(OC)c2c(c1)[C@@H](C)[C@H](c1ccc(O)c(OC)c1)O2 | inactive | inactive | inactive | inactive | inactive |  |  |  | inactive | inactive | inactive | inactive | inactive | inactive |  | 24300 nM (active) | inactive |  |  | inactive |
| CN1C(=O)[C@]23SS[C@@]1(C)C(=O)N2[C@H]1Nc2ccccc2[C@]1(c1c[nH]c2ccccc12)[C@@H]3O | 1060 nM (active) | 747 nM (active) | 237 nM (active) | 132 nM (active) |  |  |  | 296 nM (active) | 941 nM (active) | inactive | inactive |  |  | 1720 nM (active) | 1860 nM (active) | inactive |  |  | 21700 nM (active) | 24100 nM (active) |
| C/C(=C\[C@H](C)C(=O)CCCC1CC(=O)NC(=O)C1)C(O)[C@@H](C)[C@H](O)C/C=C/CC/C=C/C(=O)O (stereo not given in full) | inactive | inactive |  | inactive | inactive | inactive | inactive |  | inactive | inactive | inactive | inactive | inactive | inactive | inactive | inactive | inactive |  |  |  |
| CC(=O)[C@@H]1[C@@H](O)C[C@H]2[C@]3(C)CC[C@H]4C(C)(C)CCC[C@]4(CO)[C@H]3C[C@H]3OC(=O)[C@@H]1[C@@]32C | inactive |  | inactive | inactive | inactive |  | inactive | inactive | inactive | inactive | inactive | inactive | inactive | inactive | inactive | 38400 nM (active) | inactive | inactive |  | inactive |
| CS/C=C/C(N)=O | inactive | inactive | inactive | inactive | inactive |  |  | inactive | inactive | inactive | inactive | inactive | inactive | inactive | inactive | inactive | inactive |  | inactive | inactive |
| CCCCCCCCCCCCCCC[C@H](O)C[C@@H](O)C[C@@H](O)C[C@@H](O)C[C@@H](O)C[C@H]1CC=CC(=O)O1 | 2110 nM (active) | 2110 nM (active) | 1490 nM (active) | 743 nM (active) | 3340 nM (active) |  |  | 2640 nM (active) |  |  | inactive | inactive |  | 8600 nM (active) | inactive | inactive |  |  |  | inactive |
| CCCCCCC[C@@H](C/C=C/CCC(=O)NCCc1c[nH]c2ccccc12)OC | inactive |  |  | inactive | inactive | inactive | inactive | inactive | inactive | inactive |  | inactive |  | inactive | inactive | 34300 nM (active) |  |  | inactive | inactive |
| COc1ccc(CCCc2cc(O)c(OC)c(O)c2)c(O)c1O |  | inactive | inactive | inactive | inactive |  | inactive | 14.8 nM (active) | inactive | inactive | inactive | inactive |  | inactive |  |  | inactive | inactive |  | 21500 nM (active) |
| O=C1C[C@@H](c2ccc(O)c(-c3c(O)cc(O)c4c3O[C@H](c3ccc(O)cc3)CC4=O)c2)Oc2cc(O)cc(O)c21 | inactive |  | inactive | inactive | inactive | inactive | inactive | inactive | inactive | inactive | inactive | inactive | inactive | inactive |  | inactive | inactive |  | inactive | inactive |
| C=C(NC(=O)c1csc(-c2nc3c(cc2O)-c2nc(cs2)C(=O)NC(C(C)O)C(=O)N/C(=C(\C)O)c2nc(cs2)C(=O)NC2c4nc(cs4)C(=O)NC(COC(=O)c4c5c6c(cccc6n4O)COC(=O)[C@@H](OC4C[C@](C)(O)[C@H](N(C)C)[C@H](C)O4)C2OC5)c2nc-3cs2)n1)C(N)=O (stereo not given in full) |  | inactive | inactive | inactive | inactive | inactive | inactive |  | inactive |  | inactive |  |  |  | inactive |  | inactive | inactive | inactive |  |
| CCCCCC[C@H](CCCCC[C@@H](O)C(N)=O)OC(=O)[C@@H]1CC=CN1C(=O)c1ccccc1O | inactive | 6660 nM (active) |  |  |  |  | inactive |  | inactive | inactive |  | inactive | inactive | inactive | inactive | inactive | inactive |  | inactive | inactive |
